# Bioassay records from PubChem BioAssay.
# Only some compounds are listed: those with a hit (about 9% of all), similar ones and a draw of the others.
# HP1b binding inh: HTS for Inhibitors of HP1-beta Chromodomain Interactions with Methylated Histone Tails | AlphaScreen HP1-beta / biotin-H3K9me3 peptide binding | Potency, µM (highest dose often 114 µM), for the others: at the highest dose activity change, negative = inhibition, hits mostly inhibitors | 390,000 tested, 0.56% active | AID 540317, 2011; further: nearly all actives have a fitted effect of over 70% in size
#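 Compound inhibition of the preformed complex between 50 nM HP1-beta and 50 nM biotinylated H3K9me3 peptide was read by AlphaScreen. Buffer was PBS pH 7.4 with 0.01% Tween-20. Incubations ran 30 min at room temperature, with 10 ug/mL donor/acceptor beads.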
# G9a inh: qHTS Assay for Inhibitors of Histone Lysine Methyltransferase G9a | Histone-lysine N-methyltransferase EHMT2 (Homo sapiens), Q96KQ7 | G9a H3K9 monomethylation, AlphaScreen, 2 h | Potency, µM (titrated, usually from 102 µM), for the others: top-dose activity, negative = inhibition, actives largely listed as inhibitors | 350,000 tested, 8.8% active | AID 504332, 2011; further: on the % scale 0 is the no-effect control and ±100 the full control effect; nearly all actives have a fitted effect of over 75% in size
#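 Using a bead-based AlphaScreen, monomethylated H3K9 product from 2 h room-temperature reactions (G9a 20 nM, peptide 500 nM, SAM 20 uM) was detected with 0.5 ug/mL rabbit anti-H3K9me1 antibody.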
# PLK1 PBD inh: qHTS for Inhibitors of PLK1-PDB (polo-like kinase 1 - polo-box domain): Primary Screen; AID 720504, 2013; Plk1 PBD binding of FITC phosphopeptide, fluorescence polarization; Serine/threonine-protein kinase PLK1 (Homo sapiens), P53350; Potency, µM, inactives show max response, negative = inhibition, hits mostly inhibitors; 360,000 tested, 2.8% active; further: series mostly up to about 57 µM; on the % scale 0 is the no-effect control and ±100 the full control effect; nearly all actives have a fitted effect of over 65% in size
# BAZ2B block: qHTS Assay for Inhibitors of BAZ2B. AlphaScreen BAZ2B-H3K14Ac peptide displacement. 360,000 tested, 4.4% active. AID 504333, 2011. Potency, µM (highest dose often 114 µM), for inactives: at the top dose activity change, negative = inhibition, actives largely listed as inhibitors. Bromodomain adjacent to zinc finger domain protein 2B (Homo sapiens), Q9UIF8; further: on the % scale 0 is the no-effect control and ±100 the full control effect; nearly all actives have a fitted effect of over 60% in size
# Target sequence (Q9UIF8 whole entry, looked up, the tested form may be a part): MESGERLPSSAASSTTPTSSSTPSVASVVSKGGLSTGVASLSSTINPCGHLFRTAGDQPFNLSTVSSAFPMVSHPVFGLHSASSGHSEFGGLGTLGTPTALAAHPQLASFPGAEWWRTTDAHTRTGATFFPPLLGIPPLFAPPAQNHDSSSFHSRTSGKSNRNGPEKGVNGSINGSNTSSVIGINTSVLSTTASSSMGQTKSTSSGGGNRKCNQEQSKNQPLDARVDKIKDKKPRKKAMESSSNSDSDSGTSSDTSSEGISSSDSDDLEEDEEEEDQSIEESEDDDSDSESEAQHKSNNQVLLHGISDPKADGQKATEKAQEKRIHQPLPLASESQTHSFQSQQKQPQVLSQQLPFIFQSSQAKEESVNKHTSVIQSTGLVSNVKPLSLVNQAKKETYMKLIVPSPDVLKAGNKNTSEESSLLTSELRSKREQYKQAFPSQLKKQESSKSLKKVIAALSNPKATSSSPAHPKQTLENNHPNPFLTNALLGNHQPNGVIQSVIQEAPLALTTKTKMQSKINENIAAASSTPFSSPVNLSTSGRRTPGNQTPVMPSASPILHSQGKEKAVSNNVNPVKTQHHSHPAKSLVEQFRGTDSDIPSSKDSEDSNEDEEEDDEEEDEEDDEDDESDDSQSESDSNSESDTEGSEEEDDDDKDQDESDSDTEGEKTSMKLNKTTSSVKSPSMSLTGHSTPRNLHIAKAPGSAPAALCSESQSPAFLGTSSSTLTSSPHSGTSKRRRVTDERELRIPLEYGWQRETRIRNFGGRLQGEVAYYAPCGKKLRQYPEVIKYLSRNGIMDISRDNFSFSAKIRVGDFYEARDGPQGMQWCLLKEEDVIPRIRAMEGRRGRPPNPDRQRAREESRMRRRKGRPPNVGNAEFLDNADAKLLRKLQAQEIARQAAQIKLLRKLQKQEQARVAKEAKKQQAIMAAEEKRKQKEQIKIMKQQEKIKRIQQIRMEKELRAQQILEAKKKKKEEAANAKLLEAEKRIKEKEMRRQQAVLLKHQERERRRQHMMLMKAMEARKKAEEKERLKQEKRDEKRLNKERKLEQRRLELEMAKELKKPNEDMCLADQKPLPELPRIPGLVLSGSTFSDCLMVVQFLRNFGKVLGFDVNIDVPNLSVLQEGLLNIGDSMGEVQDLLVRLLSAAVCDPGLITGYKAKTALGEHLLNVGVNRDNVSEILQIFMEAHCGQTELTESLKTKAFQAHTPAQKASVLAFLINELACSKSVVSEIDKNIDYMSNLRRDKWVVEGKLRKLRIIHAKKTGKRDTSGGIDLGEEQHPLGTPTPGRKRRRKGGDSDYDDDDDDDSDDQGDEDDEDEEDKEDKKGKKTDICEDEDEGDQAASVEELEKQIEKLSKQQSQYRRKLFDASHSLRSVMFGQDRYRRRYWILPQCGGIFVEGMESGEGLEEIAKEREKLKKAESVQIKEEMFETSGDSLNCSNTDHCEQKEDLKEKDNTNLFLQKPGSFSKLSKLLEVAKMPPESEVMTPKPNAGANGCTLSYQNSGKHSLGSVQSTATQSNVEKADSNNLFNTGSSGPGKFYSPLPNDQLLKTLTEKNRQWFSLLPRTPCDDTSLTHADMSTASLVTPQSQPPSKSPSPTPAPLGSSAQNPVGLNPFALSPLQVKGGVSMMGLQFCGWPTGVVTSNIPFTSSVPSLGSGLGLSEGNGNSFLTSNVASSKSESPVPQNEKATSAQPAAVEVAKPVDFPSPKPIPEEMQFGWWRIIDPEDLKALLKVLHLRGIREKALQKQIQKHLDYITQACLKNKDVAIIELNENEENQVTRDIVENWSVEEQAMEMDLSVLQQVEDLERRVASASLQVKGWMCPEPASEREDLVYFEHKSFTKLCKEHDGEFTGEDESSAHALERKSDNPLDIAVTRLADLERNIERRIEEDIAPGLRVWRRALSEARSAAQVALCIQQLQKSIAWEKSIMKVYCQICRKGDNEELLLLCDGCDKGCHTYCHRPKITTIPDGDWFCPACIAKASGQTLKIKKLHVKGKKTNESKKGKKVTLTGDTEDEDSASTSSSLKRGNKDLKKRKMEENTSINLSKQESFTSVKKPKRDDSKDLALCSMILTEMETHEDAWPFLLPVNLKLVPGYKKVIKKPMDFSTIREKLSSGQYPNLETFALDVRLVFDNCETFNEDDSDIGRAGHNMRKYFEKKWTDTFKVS
#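 AlphaScreen displacement of biotin-H3(5-23)K14Ac peptide (50 nM final) from BAZ2B (50 nM final) in PBS pH 7.4, 0.01% Tween-20; complex preformed 30 min RT, then compounds (top 110 uM) 30 min RT, beads 20 min dark.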
# 12-LOX inh: Primary qHTS assay for inhibitors of human arachidonate 12S-lipoxygenase (ALOX12): Round 2; Polyunsaturated fatty acid lipoxygenase ALOX12 (Homo sapiens), P18054; purified 12hLO, xylenol orange hydroperoxide absorbance; Potency, µM (series often up to 108 µM), without a hit: at the highest dose activity change, negative = inhibition, hits mostly inhibitors; 580,000 tested, 1.1% active; AID 1671190, 2021; further: on the % scale 0 is the no-effect control and ±100 the full control effect
#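 Hydroperoxide product was detected by ferrous iron/xylenol orange as the 573 to 405 nm absorbance ratio. Arachidonic acid at 40 uM (final) was turned over for 30 min at room temperature by 150 nM human 12hLO, pH 7.0 Hepes buffer, after 15 min compound preincubation.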
# JMJD2A Tudor inh: qHTS Assay for Inhibitors of JMJD2A-Tudor Domain | Lysine-specific demethylase 4A (Homo sapiens), O75164 | AlphaScreen JMJD2A-Tudor / H3K4me3 peptide binding | Potency, µM (doses to about 114 µM), for inactives: at the highest dose activity change, negative = inhibition, usual class: inhibitors | 390,000 tested, 4.4% active; further: on the % scale 0 is the no-effect control and ±100 the full control effect; nearly all actives have a fitted effect of over 50% in size
# Numbers without * were called inactive; ? = inconclusive; / = no result given; ! = repeats disagree; [ ] = another dose, or the depositor's remark. The call rests on the fitted dose curve; in most records, active means well fitted curve in the direction sought with a large enough effect; inconclusive means small, poorly fitted or top-dose-only effect, or another doubt; inactive means no such curve, though single readings can be large; an effect the other way counts as inactive or inconclusive. Potency means the concentration at half of the fitted maximal effect.
SMILES,HP1b binding inh,G9a inh,PLK1 PBD inh,BAZ2B block,12-LOX inh,JMJD2A Tudor inh
COc1cc(/C=C2/S/C(=N/S(=O)(=O)Cc3ccccc3)NC2=O)c([N+](=O)[O-])cc1OC,28%,-33%,24µM*,?,-21%,-25%
O=C(O)C1CC=CCC1C(=O)N1CCCC1 (stereo unspecified),43%,9%,-7%,5%,235%,-5%
CCN(CC)CCOC(=O)c1ccc(N/C=C(/C#N)c2nc(-c3ccc(OC)c(OC)c3)cs2)cc1,14µM*,1.6µM*,5%,-33%,316%,35µM*
Cc1ccnc(NC(c2cc(C)ccc2O)c2ccc3cccnc3c2O)c1 (stereo unspecified),7%,10µM*,/,22µM*,-1%,28µM*
COc1cc(Br)cc(/C=N/NC(=O)Cc2ccc(C(F)(F)F)cc2[N+](=O)[O-])c1O,-11%,17%,?,8%,-13%,89µM*
COc1ccc(/C=N/N2CCOCC2)cc1O,34%,-17%[59 µM],-1%,0%,7%,0%
Cc1ccc2[nH]c3c(=O)n(CC(=O)N4CCN(c5ccccc5F)CC4)ncc3c2c1,27%,-6%[59 µM],/,12%[57.1 µM],-19%,9%
Cc1nnc(N/N=C/c2ccc(O)c([N+](=O)[O-])c2)[nH]c1=O,5%,13%[59 µM],0%,-5%,-21%,3.2µM*
COCCCN1CN(S(=O)(=O)c2ccc(Cl)cc2)c2nc3ccccc3nc21,9%,28µM*,-9%,-29%,?,-31%
CCCc1noc(CN2CCN(c3oc(-c4ccco4)nc3C#N)CC2)n1,/,/,/,/,-3%,/
N=C1/C(=C\c2ccc(OC(=O)c3ccc(F)cc3)cc2)C(=O)N=C2SC(N3CCOCC3)=NN12,39%,-9%,?,45µM*,-7%,2%
COc1ccccc1CN1CCN(S(=O)(=O)c2ccc(C)cc2)CC1,?,/,-1%,/,?,20µM*
COCCCNC(=O)CC1C[C@H](C(=O)N2CCOCC2)[C@@]2(CCC3CCCC3)c3[nH]c4ccc(OC)cc4c3CCN2C1=O (stereo partly specified),2%,/,-4%,/,-1%,-19%
CCC(C)NCCCOc1ccc(Cl)cc1C(C)(C)C (stereo unspecified),?,13µM*,-19%,50µM*,?,3.2µM*
O=C(NNc1cc(Cl)ccc1Cl)C1CCC1,-5%,50µM*,27µM*,0%,?,71µM*
Cc1c(-c2nc(N)nc(Nc3ccccc3)n2)oc2ccccc12,38%,-5%,0%,3%,340%,-12%
Cc1nc(NCc2ccccc2)sc1C(=O)Nc1ccccc1,20%,50µM*,-7%,?,-8%,-23%
Cc1ccc(NC(=O)COC(=O)c2ccc(C)c(S(=O)(=O)N3CCCCC3)c2)cc1F,/,/,/,/,2%,/
COc1ccc(-c2ncccc2O)cc1,13%,1%,-4%,-1%,0%,-4%
CC(=O)Nc1ccc(NC(=O)/C(=C/c2ccco2)NC(=O)c2ccccc2)cc1,-11%,/,?,-37%,-6%,-26%
NCCSC1CC(=O)N(Cc2ccc(F)cc2)C1=O (stereo unspecified),36%,40µM*,-4%,-5%,11%,2%
Cc1ccc(-n2c(CCC(=O)O)ccc2-c2cccs2)cc1,-7%,?,-17%,50µM*,?,?
ClCc1nc2ccccc2c2ccccc12,45%,71µM*,?,-1%,?,1%
CC(C)(C)NC(=O)CSc1ccc(S(=O)(=O)N2CCOCC2)cn1,31%,-13%[12.7 µM],-2%,-2%,?,-7%
COc1ccc(NC(=O)c2ccc(NC(=O)CN3CCN(c4ccccc4)CC3)cc2)cc1,55%,/,0%,/,18%,-10%
SMILES,HP1b binding inh,G9a inh,PLK1 PBD inh,BAZ2B block,12-LOX inh,JMJD2A Tudor inh
CN1C(=O)C(=O)/C(=C(/O)c2ccc(Br)cc2)C1c1ccc(Cl)cc1 (stereo unspecified),37%,-2%[0.501 µM],-15%,-16%,?,-15%
CC(C)Oc1ccc(C(=O)NCc2ccco2)cc1,?,0%[12.7 µM],27µM*,-12%,14%,-12%[11.4 µM]
CO[C@H]1C=CO[C@@]2(C)Oc3c(C)c(O)c4c(O)c(c5c(c4c3C2=O)NC2(CCN(CC(C)C)CC2)N=5)=NC(=O)C(C)=CC=C[C@H](C)[C@H](O)[C@@H](C)[C@@H](O)[C@@H](C)[C@H](OC(C)=O)[C@H]1C,/,/,/,/,9%[57.4 µM],/
CC(O)CNS(=O)(=O)c1cccc(C(=O)Nc2cccc3c2CCC3)c1 (stereo unspecified),/,/,/,/,26%,/
Cc1ccc(/C=c2/sc3n(c2=O)CCCN=3)o1,26%,8.9µM*,2%,-7%,-16%,-13%
O=C(CN1CCCCC1)Nc1ccc(S(=O)(=O)N2CCCCCC2)cc1,19%,?,-1%,3%,-4%,-15%
Cc1cccc(NC(=O)CSc2nnc(CNC(=O)c3ccco3)o2)c1,55%,11µM*,2%,-11%,-20%,-2%
COc1ccc(CCNC(=O)c2cc(=O)n(C)c(=O)n2C)cc1OC,12%,5%[59 µM],-11%,-14%,-2%,-7%
COc1ccc2nc(SCC(=O)NCc3ccccc3)[nH]c2c1,21%,-7%,-1%,-22%,17%,-16%
O=C(CSc1ccc2c(c1)OCCO2)Nc1ncccc1O,37%,5%[0.501 µM],-24%,?,-6%,50µM*
CCOc1ccc(CCNC(=O)CN2CCN(Cc3ccc(F)cc3)C2=O)cc1OCC,38%,-4%,-5%,?,0%,-11%
CCCc1sc(N)nc1-c1ccc(C)cc1,-36%,56µM*,-14%,?,53%,?
CCCCC1OC2(C)OC(=N)C1(C#N)C(C#N)(C#N)C2c1ccccc1 (stereo unspecified),18%,45µM*,-18%,2%,?,-15%
CN1C[N+]([O-])=C(c2ccccc2)C1(C)C,-1%,9%[59 µM],-3%,-1%,-10%,-13%
COc1ccc(C(=O)N/N=C(\C)c2ccc3c(c2)C2C=CCC2C(c2ccccc2)N3)cc1 (stereo unspecified),-9%,7.9µM*,?,?,/,?
Cc1cc(NC(=O)Cn2cc([N+](=O)[O-])cn2)no1,46%,50µM*,-18%,-15%,-26%,3%
Clc1ccc(-c2csc(N/N=C/c3ccc4c(c3)OCO4)n2)cc1,14%,40µM*,-6%,-10%,-16%,-25%
NCCCC[C@@H]1NC(=O)c2cc([N+](=O)[O-])cc(F)c2NCCCC[C@@H](C(N)=O)NC(=O)[C@H](CCC(N)=O)NC1=O,28%,?,-8%,-3%,0%,-18%
